40 molecules from PubChem BioAssay (NCATS) can be followed below.

Results filed as inconclusive are left out. Unmarked numbers belong to inactive results. Calls of active or inactive are those of the source. The call rests on the fitted dose curve; in most records, active means well fitted cell-killing curve with a large enough effect; inconclusive means small, poorly fitted or top-dose-only effect; inactive means flat fitted curve, though single readings scatter.
On the % scale 0 is the no-effect control and ±100 the full control effect; potency means the concentration at half of the fitted maximal effect.

A short description of the assay: qHTS of pediatric cancer cell lines to identify multiple opportunities for drug repurposing: Primary screen for TC32 cells (AID 1347089). Further: nearly all actives have a fitted effect of over 60% in size. The settings on record: TC32 Ewing sarcoma viability, CellTiter-Glo luminescence, 48 h; series mostly up to 45.8 µM; activity change, negative = cytotoxic: at the top concentration. An excerpt:
Drug repurposing or repositioning has been offered as a strategy for drug development in oncology programs. This approach has special potential for childhood cancers and other rare or orphan diseases, where the expected return on new drug development has been a disincentive to pharmaceuticals.
In this project we exploit the poly-pharmacology of drugs to discover new indications via phenotypic screening of a panel of 19 well-characterized cell lines derived from solid tumors seen in children and adolescents. The goal is to identify approved drugs with previously unrecognized anticancer properties that has the potential to reveal new mechanisms and biological processes involved in carcinogenesis or drug resistance. We employed a titration-based paradigm (quantitative high-throughput screening or qHTS), where all compounds were tested at multiple concentrations for their effect on cell viability. Concentration-response curves (CRCs) were derived directly from the primary screen, and both potency and efficacy values were used to identify compounds with robust bioactivity profiles. We screened the NIH Chemical Genomics Center (NCGC) Pharmaceutical Collection (NPC) and Mechanism Interrogation Plate (MIPE) small molecule collections of approved and investigational compounds against these cell lines; and measured metabolically active cells after 48 hours of compound treatment as a proxy for cell viability.
Assay Submitter: Nathalia J. Martinez, National Center for Advancing Translational Sciences, National Institutes of Health, Rockville, MD, USA; email: natalia.martinez@nih.gov
[1] Shen, M et al. Quantitative high-throughput phenotypic screening of pediatric cancer cell lines identifies multiple opportunities for drug repurposing. Oncotarget 2017 Dec 19;9(4):4758-4772. PMID 29435139.
The cells were obtained from University of North Carolina (UNC), Pediatric Preclinical Testing Program (PPT), and Coriell Institute (CI).
qHTS cell viability assay:
Cells were assayed in growth media at a density of 500-1,000 cells/well. Five microliters of cells were dispensed into 1,536-well, white, solid-bottom, TC-treated plates (Greiner Bio One) using a multidrop dispenser and incubated at 37 degrees C, 5% CO2, under a humidified atmosphere for 5 hours. Twenty-three nanoliters of compounds and controls (neutral control DMSO or positive control bortezomib at final concentration of 2.3 uM) were subsequently transferred by Kalypsys pintool. For primary screens, the MIPE collection was tested at 11-point dilutions (final concentrations range from 0.78 nM to 46 µM) and the NPC collection at 8-point dilutions (final concentrations range from 0.59 nM to 46 µM). Compounds tested in follow-up screens were assayed at 11-point dilutions. Cells were incubated for 48 hours, followed by addition of 3 uL of CellTiter-Glo (Promega). After a 15min incubation at room temperature, samples were analyzed for luminescence intensity using a ViewLux High-throughput CCD imager equipped with clear filters.
With `CCN1CCC[C@H]1CNC(=O)c1c(OC)ccc(Br)c1OC`, the “activity change, negative = cytotoxic” value is 13.9%.
Still for that read-out and setting: to `COc1ccc(OC)c(C(O)CNC(=O)CN)c1` (stereo not given) belongs 0.88%.
For the molecule `Cc1cccn2c(=O)c(-c3nnn[nH]3)cnc12`, the “activity change, negative = cytotoxic” value was 2.6% [at 16 µM].
Turning to `Clc1ccc2c(c1)CCc1cccnc1C2=C1CCNCC1`, the “activity change, negative = cytotoxic” value was -1.45%.
As to `CC(Cc1ccccc1)(NC(=O)CN)c1ccccc1` (stereo not given), the “activity change, negative = cytotoxic” value was 14.2%.
As for `C=C1C[C@H]2[C@@H]3C=C(C)C4=CC(=O)CC[C@]4(C)[C@H]3CC[C@]2(C)[C@@]1(OC(C)=O)C(C)=O`, the “activity change, negative = cytotoxic” value is 1.49%.
On the same count and under the same terms, then `COc1cc(-c2ccc(=O)[nH]n2)ccc1OC(F)F`, with -9.24%; and `COc1cc(C(=S)N2CCOCC2)cc(OC)c1OC`, with 4.3%.
On the same count and under the same terms, to `CC(C)(C)NC(=O)[C@@H]1CN(Cc2cccnc2)CCN1C[C@@H](O)C[C@@H](Cc1ccccc1)C(=O)N[C@H]1c2ccccc2C[C@H]1O` belongs 1.3%; to `O=C(O)CCCCC(=O)O`, 14.2%.
Take `NC(=O)CC[C@@H]1NC(=O)[C@H](Cc2ccccc2)NC(=O)[C@H](Cc2ccc(O)cc2)NC(=O)CCSSC[C@@H](C(=O)N2CCC[C@H]2C(=O)N[C@@H](CCCN=C(N)N)C(=O)NCC(N)=O)NC(=O)[C@H](CC(N)=O)NC1=O`: the “activity change, negative = cytotoxic” value is 10.5%.
For `CCCCCCCCCCCCCCCCCC(=O)OCC(O)CO` (stereo not given), the “activity change, negative = cytotoxic” value was 8.51%.
With `O=c1[nH]c(=O)n([C@H]2C[C@H](O)[C@@H](CO)O2)cc1C(F)(F)F`, the Potency is 1050 nM (active).
Regarding `CCN(CC)CCOC(=O)C(c1ccccc1)C1CCCCC1` (stereo not given), the “activity change, negative = cytotoxic” value is -10.8%.
As for `CCCCC(=O)O[C@]1(C(=O)CO)CC[C@H]2[C@@H]3CCC4=CC(=O)CC[C@]4(C)[C@H]3[C@@H](O)C[C@@]21C`, the “activity change, negative = cytotoxic” value is 0%.
Consider `Cc1cccc(C)c1NC(=O)CN1CCN(CCCC(c2ccc(F)cc2)c2ccc(F)cc2)CC1`, for which the “activity change, negative = cytotoxic” value was 2.05%.
Turning to `Cc1c(N(C)CS(=O)(=O)O)c(=O)n(-c2ccccc2)n1C`, the “activity change, negative = cytotoxic” value is 11.6%.
Still for that read-out and setting: then `C#C[C@]1(O)CC[C@H]2[C@@H]3CCC4=CC(=O)CC[C@@H]4[C@H]3CC[C@@]21C`, with 9.29%.
In the case of `Cc1c(C)n(Cc2ccccc2)c2ccc(C(=O)OCCN(C)C)cc12`, the “activity change, negative = cytotoxic” value was -5%.
As to `Cc1ccc(O)c2ncccc12`, the “activity change, negative = cytotoxic” value is -2.72%.
For `COc1cc(OC)cc(OC)c1`, the “activity change, negative = cytotoxic” value is 4.33%.
In the case of `Cc1cc(O)c(C(C)C)cc1Cl`, the “activity change, negative = cytotoxic” value is 14.1%.
For the molecule `CC(C)(CO)[C@@H](O)C(=O)NCCCO`, the “activity change, negative = cytotoxic” value is 10.6%.
The same measure, in the same setting: then `Cc1c(C(C)C)c(=O)n(-c2ccccc2)n1C`, with 5.7%; and `c1ccc(CNCCNCc2ccccc2)cc1`, with 10.2%.
Still for that read-out and setting: then `CCCCCCCCCCCCCCNCCO`, with -7.83%; and `CC(C)(C(=O)c1cccnc1)c1cccnc1`, with 7.23%.
For the molecule `CN1[C@@H]2CC[C@H]1CC(OC(=O)c1c[nH]c3ccccc13)C2` (stereo not given in full), the “activity change, negative = cytotoxic” value was 6.32%.
For the molecule `COc1c(C)c2c(c(O)c1C/C=C(\C)CCC(=O)O)C(=O)OC2`, the Potency is 664 nM (active).
With `COc1cccc(OC)c1C(=O)N[C@@H]1C(=O)N2[C@@H]1SC(C)(C)[C@@H]2C(=O)O`, the “activity change, negative = cytotoxic” value was 7.31%.
Same read-out and setting: then `O=c1ccc2ccccc2o1`, with 11.7%.
Same read-out and setting: then `Cc1ccnc(NS(=O)(=O)c2ccc(N)cc2)n1`, with 18.3%; and `CO/N=C1\CN(c2nc3c(cc2F)c(=O)c(C(=O)O)cn3C2CC2)CC1CN` (stereo not given), with -2.08%; and `CC(=O)OCC(=O)[C@@]12OC(C)(C)O[C@@H]1C[C@H]1[C@@H]3C[C@H](F)C4=CC(=O)C=C[C@]4(C)[C@@]3(F)[C@@H](O)C[C@@]12C`, with 12.6%.
For `CC(C)NC[C@@H](O)COc1cccc2ccccc12`, the “activity change, negative = cytotoxic” value is 4.15%.
Turning to `COc1c2occc2c(OC)c2c(=O)cc(C)oc12`, the “activity change, negative = cytotoxic” value is 14.8%.
For `CCN(CC)C(=O)N1CCN(C)CC1`, the “activity change, negative = cytotoxic” value is 2.68%.
Turning to `CCCCCCCCCCCCCCCCOP(=O)([O-])OCC[N+](C)(C)C`, the “activity change, negative = cytotoxic” value was 0.814%.
As for `COCc1c(C(C)C)nc(C(C)C)c(/C=C/[C@@H](O)C[C@@H](O)CC(=O)O)c1-c1ccc(F)cc1`, the Potency was 1490 nM (active).
Turning to `CC(=O)O[C@]1(C(C)=O)CC[C@H]2[C@@H]3C[C@H](C)C4=CC(=O)CC[C@]4(C)[C@H]3CC[C@@]21C`, the “activity change, negative = cytotoxic” value was 4.5%.
